Measured values as given in PubChem BioAssay (Tox21).
“And” between values parts separate entries of the source, which are not always exact repeats. Identical values can stand only once. Results filed as inconclusive are left out. A call without a number means that no potency is given here. More than one record can exist for a structure, and the calls need not agree. The source made the active and inactive calls. Unless noted, calls come from the whole dose curve; as a rule, active = well fitted curve in the direction sought with a large enough effect in the repeat runs; inconclusive = weak or mixed curves; inactive = no such curve, though single readings can be large; an effect the other way counts as inactive or inconclusive.

Tests used:
[1] = qHTS assay to identify small molecule antagonists of the estrogen related receptor (ERR) signaling pathway from Tox21 library - cell viability counter screen (AID 1224834); note: nearly all actives have a fitted effect of over 30% in size
Summary of the method: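 Viability readout (CellTiter-Fluor fluorescence, 30 min at 37 C) multiplexed with the ERR assay; cells treated 17.5 h at 37 C with compounds delivered in DMSO.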

[2] = molecular target: Luciferin 4-monooxygenase (Photinus pyralis) (UniProt P08659); experiment: qHTS assay to identify small molecule inhibitors of firefly luciferase (AID 1224835); note: nearly all actives have a fitted effect of over 25% in size; note: potency is the fitted concentration of half-maximal effect
Summary of the method: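 Quantitative HTS format; KM concentrations of both substrates. Purified P. pyralis FLuc activity quantified from luminescence images.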

[3] = qHTS assay to identify small molecule agonists of the constitutive androstane receptor (CAR) signaling pathway - cell viability counter screen (AID 1224836); note: series mostly up to about 92 µM; nearly all actives have a fitted effect of over 45% in size
Summary of the method: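 Counter screen multiplexed with the CAR reporter readout: HepG2 cells co-transfected with hCAR and the CYP2B6-2.2kb construct receive a 15-concentration compound series and 0.75 uM PK11195 (final), then CellTiter-Fluor fluorescence is read after 23 h.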

[4] = qHTS assay to identify small molecule antagonists of the constitutive androstane receptor (CAR) signaling pathway - cell viability counter screen (AID 1224837); note: series mostly up to about 92 µM; nearly all actives have a fitted effect of over 45% in size
Summary of the method: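 Fluorescence from CellTiter-Fluor served as the viability signal. Human hepatoma HepG2 cells stably bearing hCAR and CYP2B6-2.2kb received compound plus CITCO (50 nM final) for 23 hr.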

[5] = molecular target: Nuclear receptor subfamily 1 group I member 3 (Homo sapiens) (UniProt Q14994); experiment: qHTS assay to identify small molecule antagonists of the constitutive androstane receptor (CAR) signaling pathway (AID 1224838);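 note: HepG2 cells stably expressing hCAR with CYP2B6 luciferase reporter stimulated by CITCO; nearly all actives have a fitted effect of over 40% in size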
Summary of the method: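 Quantitative HTS in double-stable HepG2-CYP2B6-hCAR cells. After 4 h plating, cells get compound (15 concentrations) and CITCO at 50 nM final, incubate 24 h at 37 C, then ONE-Glo luminescence is read.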

[6] = molecular target: Nuclear receptor subfamily 1 group I member 3 (Homo sapiens) (UniProt Q14994); experiment: qHTS assay to identify small molecule agonists of the constitutive androstane receptor (CAR) signaling pathway (AID 1224839); note: nearly all actives have a fitted effect of over 15% in size; note: potency is the fitted concentration of half-maximal effect; for activation: series mostly up to about 92 µM
Summary of the method: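 A 15-concentration quantitative screen uses HepG2 cells co-transfected stably with human CAR and CYP2B6-2.2kb reporter. Treatment lasts 24 h with 0.75 uM PK11195 final present; ONE-Glo luminescence is the signal.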

[7] = qHTS assay to identify small molecule antagonists of the estrogen related receptor signaling pathway with the pleiotropic PPARgamma coactivator (PGC) from Tox21 10K library - cell viability counter screen (AID 1224840; active = well fitted cell-killing curve with a large enough effect in the repeat runs, not every such curve was filed as active; note: nearly all actives have a fitted effect of over 40% in size)
Summary of the method: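 Compounds in DMSO, alongside positive and negative controls, were pinned onto PGC/ERR cells (2,000 per well). Exposure lasted 17.5 hours at 37 C, followed by a 30-minute CellTiter-Fluor incubation and fluorescence reading.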

[8] = qHTS assay to identify small molecule antagonists of the estrogen related receptor signaling pathway with the pleiotropic PPARgamma coactivator (PGC) from Tox21 10K library (AID 1224841; call rule not given here; note: series mostly up to about 92 µM; actives are mostly falling curves and most rising ones were filed inactive; nearly all actives have a fitted effect of over 50% in size)
Summary of the method: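 Compound exposure ran 18 hours at 37 C in PGC/ERR cells (2,000/well) that had first rested 6 hours in a 37 C/5% CO2 incubator. Luciferase activity was then detected with One-Glo after a 30-minute room-temperature step.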

[9] = qHTS assay to identify small molecule agonists of the estrogen related receptor signaling pathway with the pleiotropic PPARgamma coactivator (PGC) from Tox21 10K library (AID 1224842); note: nearly all actives have a fitted effect of over 15% in size
Summary of the method: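 PGC/ERR reporter cells (NTP line) were seeded 2,000 per well, rested 6 h at 37 C/5% CO2, then pin-dosed with compounds in DMSO for 18 h at 37 C; luciferase read by One-Glo luminescence after 30 min at room temperature.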

[10] = molecular target: Thyrotropin receptor (Homo sapiens) (UniProt P16473); experiment: qHTS assay to identify small molecule agonists of the thyroid stimulating hormone receptor (TSHR) signaling pathway (AID 1224843; calls by dose curve; note: nearly all actives have a fitted effect of over 45% in size)
Summary of the method: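 Cell line HEK293 with TSHR; density 800/well. Exposure 30 min RT. Readout HTRF cAMP (cAMP-d2/anti-cAMP-cryptate), 1 h RT before reading.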

[11] = qHTS assay to identify small molecule agonists of the hypoxia (HIF-1) signaling pathway - cell viability counter screen (AID 1224844; calls by dose curve; note: nearly all actives have a fitted effect of over 50% in size)
Summary of the method: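 Luminescent ATP content (CellTiter-Glo, 30 min, room temperature) served as the viability measure in HRE-bla ME-180 cells exposed to compounds for 17 hrs in low-serum medium (0.5% dialyzed FBS).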

[12] = qHTS assay to identify small molecule agonists of H2AX (AID 1224845; active = well fitted activation curve with a large enough effect in the signal ratio in the repeat runs, not every such curve was filed as active; the % refers to the signal ratio)
Summary of the method: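 Wild-type CHO-K1 cells plated overnight, then exposed 3 hr at 37C to compounds at 15 concentrations (0.76% DMSO). Lysed, then HTRF anti-pH2AX(S139)-cryptate/anti-H2AX-d2 detection after 24 hr at room temperature; emissions 665 and 620 nm.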

[13] = qHTS assay to identify small molecule agonists of the hypoxia (HIF-1) signaling pathway (AID 1224846; active = well fitted activation curve with a large enough effect in the signal ratio in the repeat runs, not every such curve was filed as active; the % refers to the signal ratio)
Summary of the method: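 Measured by blue/green FRET after loading CCF4-AM: beta-lactamase expressed from a hypoxia response element in ME-180 cells. Test agents were delivered in DMSO and left 17 hrs; cells had been plated 5 hrs earlier in low-serum (0.5% dialyzed FBS) medium.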

[14] = qHTS assay to identify small molecule agonists of H2AX - cell viability counter screen (AID 1224847; calls by dose curve; note: top concentration of the series differs between compounds; nearly all actives have a fitted effect of over 30% in size)
Summary of the method: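 We seed wild-type CHO-K1 cells overnight, treat them for 3 hr at 37C with compounds in 15-concentration series, and quantify remaining viability by CellTiter-Glo luminescence.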

[15] = qHTS assay to identify small molecule antagonists of the estrogen related receptor (ERR) signaling pathway from Tox21 library (AID 1224848); note: nearly all actives have a fitted effect of over 50% in size
Summary of the method: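 Screening used an ERR reporter line supplied by NTP, exposed for 18 h at 37 C to library compounds delivered in DMSO. Signal was luciferase luminescence developed with ONE-Glo at room temperature for 30 min.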

[16] = qHTS RealTime-Glo MT Cell Viability Assay in HepG2 cells - 24 hour (AID 1224867); note: nearly all actives have a fitted effect of over 50% in size
Summary of the method: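 Cells + NanoLuc/prosubstrate dispensed (600 cells/well) → 5 h at 37 C/5% CO2 → compounds in DMSO transferred → 40 h incubation at 37 C, luminescence read at 0, 8, 16, 24, 32, 40 h.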

[17] = qHTS RealTime-Glo MT Cell Viability Assay in HEK293 cells - 32 hour (AID 1224868); note: nearly all actives have a fitted effect of over 50% in size; note: potency is the fitted concentration of half-maximal effect
Summary of the method: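 Tox21 10K qHTS, HEK293, 600 cells/well, RealTime-Glo reagent co-dispensed with cells; 5 h preincubation, compound by pintool, 37 C, luminescence at 0–40 h.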

[18] = A CellTox Green Cytotoxicity Assay to monitor cytotoxicity in HEK293 cells - 0 hour (AID 1224869); note: nearly all actives have a fitted effect of over 50% in size
Summary of the method: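 Each value comes from one timepoint of a single continuous run in which HEK293 cells with CellTox Green were exposed to compound for up to 40 h at 37 C, dye fluorescence rising with cell death.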

[19] = qHTS RealTime-Glo MT Cell Viability Assay in HepG2 cells - 40 hour (AID 1224870); note: nearly all actives have a fitted effect of over 50% in size
Summary of the method: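 HepG2 cells mixed with RealTime-Glo MT reagents (NanoLuc plus cell-permeant prosubstrate) were seeded at 600 cells/well, incubated 5 h at 37 C/5% CO2, then pinned with compounds in DMSO; nonlytic luminescence tracked viability during 40 h treatment.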

Luciferin 4-monooxygenase (Photinus pyralis), sequence (P08659 whole entry, looked up): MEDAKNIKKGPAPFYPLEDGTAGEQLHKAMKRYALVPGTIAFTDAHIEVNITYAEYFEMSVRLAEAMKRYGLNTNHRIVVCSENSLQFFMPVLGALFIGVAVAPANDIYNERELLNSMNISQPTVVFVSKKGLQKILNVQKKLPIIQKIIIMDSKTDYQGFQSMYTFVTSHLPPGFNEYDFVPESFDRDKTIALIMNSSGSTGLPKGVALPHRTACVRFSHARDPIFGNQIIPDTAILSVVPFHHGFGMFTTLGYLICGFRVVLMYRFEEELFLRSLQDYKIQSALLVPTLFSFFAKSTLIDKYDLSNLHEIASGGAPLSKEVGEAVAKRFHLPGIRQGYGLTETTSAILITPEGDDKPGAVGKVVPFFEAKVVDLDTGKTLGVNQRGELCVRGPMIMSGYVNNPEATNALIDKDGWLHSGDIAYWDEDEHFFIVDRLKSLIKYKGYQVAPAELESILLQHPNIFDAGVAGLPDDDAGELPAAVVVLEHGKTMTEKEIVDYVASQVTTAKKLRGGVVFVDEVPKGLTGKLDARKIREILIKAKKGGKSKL
Thyrotropin receptor (Homo sapiens), sequence (P16473 whole entry, looked up): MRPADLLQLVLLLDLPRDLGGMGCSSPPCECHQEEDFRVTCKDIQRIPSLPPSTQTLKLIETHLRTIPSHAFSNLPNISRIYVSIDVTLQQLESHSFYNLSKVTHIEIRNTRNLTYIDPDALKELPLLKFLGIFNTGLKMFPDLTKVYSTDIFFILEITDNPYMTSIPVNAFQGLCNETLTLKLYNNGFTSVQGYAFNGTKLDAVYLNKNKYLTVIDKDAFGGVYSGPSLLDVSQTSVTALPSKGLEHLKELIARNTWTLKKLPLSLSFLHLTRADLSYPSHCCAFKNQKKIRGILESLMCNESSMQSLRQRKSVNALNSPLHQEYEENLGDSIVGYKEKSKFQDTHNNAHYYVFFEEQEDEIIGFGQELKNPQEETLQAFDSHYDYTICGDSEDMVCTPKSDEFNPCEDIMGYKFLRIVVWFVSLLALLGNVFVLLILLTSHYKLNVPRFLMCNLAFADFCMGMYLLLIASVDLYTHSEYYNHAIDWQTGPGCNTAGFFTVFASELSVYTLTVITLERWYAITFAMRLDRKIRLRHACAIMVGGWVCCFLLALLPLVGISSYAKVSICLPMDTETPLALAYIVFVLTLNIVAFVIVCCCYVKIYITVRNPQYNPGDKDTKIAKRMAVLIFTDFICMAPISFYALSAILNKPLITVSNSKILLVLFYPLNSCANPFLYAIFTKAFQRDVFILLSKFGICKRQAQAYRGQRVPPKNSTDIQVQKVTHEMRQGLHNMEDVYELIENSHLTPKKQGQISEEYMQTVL
Nuclear receptor subfamily 1 group I member 3 (Homo sapiens), sequence (Q14994 whole entry, looked up): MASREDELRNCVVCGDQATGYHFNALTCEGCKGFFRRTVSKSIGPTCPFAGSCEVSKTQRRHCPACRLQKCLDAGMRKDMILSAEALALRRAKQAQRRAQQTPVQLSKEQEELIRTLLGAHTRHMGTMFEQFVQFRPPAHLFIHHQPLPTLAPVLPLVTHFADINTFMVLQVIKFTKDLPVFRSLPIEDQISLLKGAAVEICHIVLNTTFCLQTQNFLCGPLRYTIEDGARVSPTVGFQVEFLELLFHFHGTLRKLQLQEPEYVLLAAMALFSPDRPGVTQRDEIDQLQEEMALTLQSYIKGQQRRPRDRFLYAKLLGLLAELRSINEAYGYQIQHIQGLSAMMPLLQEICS

SMILES | Potency [1] | Potency [2] | Potency [3] | Potency [4] | outcome [5] | Potency [6] | Potency [7] | Potency [8] | outcome [9] | outcome [10] | outcome [11] | outcome [12] | outcome [13] | outcome [14] | outcome [15] | Potency [16] | Potency [17] | outcome [18] | outcome [19]
CCO[Si](CCCN)(OCC)OCC | inactive | inactive | inactive | inactive | inactive | inactive | inactive | inactive | inactive | inactive | inactive | inactive | inactive | inactive | inactive | inactive | inactive | inactive | inactive
O=C(O)c1ccc(C(=O)O)c(C(=O)O)c1 | inactive | inactive | inactive | inactive | inactive | inactive | inactive | inactive | inactive | inactive | inactive | inactive | – | inactive | inactive | inactive | inactive | inactive | inactive
O=C(O)c1cc2ccccc2cc1O | inactive | 35.3 µM (active) and 31.7 µM (active) | inactive | inactive | inactive | 43.3 µM (active) | inactive | inactive | inactive | inactive | inactive | inactive | inactive | inactive | inactive | inactive | inactive | inactive | inactive
COCCCN | inactive | inactive | inactive | inactive | inactive | inactive | inactive | – | – | inactive | inactive | inactive | inactive | inactive | – | inactive | inactive | inactive | inactive
CSc1ccc(Cl)cc1 | inactive | inactive | inactive | inactive | inactive | inactive | inactive | – | – | inactive | inactive | inactive | inactive | inactive | – | inactive | inactive | inactive | inactive
CC(=O)OC1CC(C)OC(C)O1 (stereo not drawn) | inactive | inactive | inactive | inactive | inactive | inactive | inactive | inactive | inactive | – | inactive | inactive | inactive | inactive | inactive | inactive | inactive | inactive | inactive
C=CC(=O)OCCC(=O)O | inactive | inactive | inactive | inactive | inactive | inactive | inactive | inactive | – | inactive | inactive | inactive | inactive | inactive | inactive | inactive | inactive | inactive | inactive
CC(C)(C#N)c1cc(Cn2cncn2)cc(C(C)(C)C#N)c1 | inactive | inactive | inactive | inactive | inactive | inactive | inactive | inactive | inactive | – | inactive | inactive | inactive | inactive | inactive | inactive | inactive | inactive | inactive
CC(C)CC(=O)CC(C)CC(C)C (stereo not drawn) | inactive | inactive | inactive | inactive | inactive | inactive | inactive | inactive | inactive | inactive | inactive | inactive | inactive | inactive | inactive | inactive | inactive and 17.4 µM (active) | inactive | inactive
COC(=O)c1cccnc1 | inactive | inactive | inactive | inactive | inactive | inactive | inactive | inactive | inactive | inactive | inactive | inactive | inactive | inactive | inactive | inactive | inactive | inactive | inactive
CCCCCCCCCCN | inactive | inactive | inactive | inactive | inactive | inactive | inactive | – | – | inactive | inactive | inactive | inactive | inactive | – | inactive | inactive | inactive | inactive
O=C(O)c1ccc(S(=O)(=O)N(Cl)Cl)cc1 | inactive | inactive | inactive | inactive | inactive | inactive | inactive | – | – | inactive | inactive | inactive | inactive | inactive | – | inactive | 49.3 µM (active) and inactive | inactive | inactive
OCc1ccccc1 | inactive | inactive | inactive | inactive | inactive | inactive | inactive | inactive | inactive | inactive | inactive | inactive | inactive | inactive | inactive | inactive | inactive | inactive | inactive
O=C1C(c2[nH]c3ccccc3c2O)=Nc2ccccc21 | inactive | inactive | inactive | inactive | inactive | inactive | inactive | inactive | inactive | inactive | inactive | inactive | inactive | inactive | inactive | inactive | inactive | inactive | inactive
CCCCCCCCCCCCCCCCO | inactive | inactive | inactive | inactive | inactive | inactive | inactive | – | – | inactive | inactive | inactive | inactive | inactive | – | inactive | inactive | inactive | inactive
COc1ccc(N)c(C)c1 | inactive | inactive | inactive | inactive | inactive | inactive | inactive | – | – | inactive | inactive | inactive | inactive | inactive | – | inactive | inactive | inactive | inactive
CCCCC(C=O)CC (stereo not drawn) | inactive | inactive | inactive | inactive | inactive | inactive | inactive | – | – | inactive | inactive | inactive | inactive | inactive | – | inactive | inactive | inactive | inactive
